Reference: ChEMBL document CHEMBL3433997, “St. Jude Leishmania screening dataset” (2016)

Assays:
Type in all cases: functional
[1] = target: Solute carrier family 2, facilitated glucose transporter member 1 (Homo sapiens) (UniProt P11166); assay: ST_JUDE_LEISH: Cytotoxicity at 2uM final concentration against transgenic Leishmania Mexicana promastigotes LmGLUT1 that are glucose transport deficient and complemented with the human glucose transporter GLUT1. Activity is measured by DNA content using SYBR green in vitro
Sequence of Solute carrier family 2, facilitated glucose transporter member 1 (Homo sapiens) (P11166 whole entry): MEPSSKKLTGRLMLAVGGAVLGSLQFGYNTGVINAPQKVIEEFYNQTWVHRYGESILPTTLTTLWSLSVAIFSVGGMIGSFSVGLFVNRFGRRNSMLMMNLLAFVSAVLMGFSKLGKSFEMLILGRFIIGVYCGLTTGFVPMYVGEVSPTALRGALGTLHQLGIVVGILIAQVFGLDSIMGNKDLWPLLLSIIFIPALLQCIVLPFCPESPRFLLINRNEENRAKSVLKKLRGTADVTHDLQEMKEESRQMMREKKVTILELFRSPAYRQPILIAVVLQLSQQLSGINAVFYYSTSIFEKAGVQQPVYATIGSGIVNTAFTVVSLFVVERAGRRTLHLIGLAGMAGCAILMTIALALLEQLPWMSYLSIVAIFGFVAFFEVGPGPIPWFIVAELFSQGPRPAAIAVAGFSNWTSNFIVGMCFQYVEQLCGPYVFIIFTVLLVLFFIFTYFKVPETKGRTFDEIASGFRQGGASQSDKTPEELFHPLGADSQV

[2] = target: Hexose transporter 1 (Plasmodium falciparum) (UniProt O97467); assay: ST_JUDE_LEISH: Cytotoxicity at 2uM final concentration against transgenic Leishmania Mexicana promastigotes LmPfHT that are glucose transport deficient and complemented with the Plasmodium falciparum hexose transporter. Activity is measured by DNA content using SYBR green in vitro
[3] = target: Glucose transporter (Leishmania mexicana) (UniProt O61059); assay: ST_JUDE_LEISH: Cytotoxicity at 2uM final concentration against transgenic Leishmania Mexicana promastigotes LmGT2 that are glucose transport deficient and complemented with the L. Mexicana glucose transporter 2. Activity is measured by DNA content using SYBR green in vitro

**Q.** `COc1ccc(-c2cccc(NC(=O)c3cccc(Cl)c3)c2)cc1CN1CCNCC1` was tested. Which inhibition [1] did it give?
**A.** 2.8%

**Q.** And the inhibition [2]?
**A.** 2.6%

**Q.** And the inhibition [3]?
**A.** -0.77%

**Q.** With `O=C(/C=C/c1ccc(Cl)c(Cl)c1)NCCCCCN1CCC(NC(=O)NCCc2ccccc2)CC1` as the compound, how does the inhibition [1] read?
**A.** 1.48%

**Q.** And the inhibition [2]?
**A.** 1.69%

**Q.** What about the inhibition [3] of the same compound?
**A.** -3.26%

**Q.** Which inhibition [1] does the source give for `NC(=O)c1cccc(C(=O)Nc2ccc(-c3cccc(-c4nc5cc(F)ccc5[nH]4)c3)cc2)c1` here?
**A.** 0.18%

**Q.** And the inhibition [2]?
**A.** 0.01%

**Q.** And the inhibition [3]?
**A.** 0.23%

**Q.** For `COc1ccc(-c2ccc(NC(=O)c3ccc(C#N)cc3)cc2)cc1CN(C)CCN(C)C`, which inhibition [1] is on record?
**A.** 6.36%

**Q.** What about the inhibition [2] of the same compound?
**A.** 4.84%

**Q.** What about the inhibition [3] of the same compound?
**A.** 1.19%

**Q.** How did the inhibition [1] turn out when `CCCCNC(=O)C1CCCN(C(=O)c2ccc(O)c(-c3ccc(Cl)c(Cl)c3)c2)C1` (stereo unspecified) was run?
**A.** 1.28%

**Q.** What about the inhibition [2] of the same compound?
**A.** 1.16%

**Q.** And the inhibition [3]?
**A.** 0.69%

**Q.** `Fc1ccc(OC2CN(c3nccc(NCc4ccccc4Cl)n3)C2)cc1` was tested. Which inhibition [1] did it give?
**A.** 3.81%

**Q.** What about the inhibition [2] of the same compound?
**A.** 2.84%

**Q.** And the inhibition [3]?
**A.** -0.6%

**Q.** With `CC(C)CCN(Cc1cncn1Cc1cccc(C(F)(F)F)c1)C(=O)c1ccccc1C#N` as the compound, how does the inhibition [1] read?
**A.** -3.54%

**Q.** And the inhibition [2]?
**A.** -0.35%

**Q.** What about the inhibition [3] of the same compound?
**A.** 0.86%

**Q.** What does the source list for `COc1ccc(OC)c(CC2c3ccc(Br)c(O)c3CCN2C)c1` (stereo unspecified)?
**A.** inhibition [1]: 1.36%; inhibition [2]: 1.41%; inhibition [3]: 2.33%

**Q.** What does the source list for `CC(=O)Nc1ccc2[nH]cc(C3CCN(CC4CCC(NC(=O)/C=C/c5ccccc5Cl)CC4)CC3)c2n1` (stereo unspecified)?
**A.** inhibition [1]: 6.86%; inhibition [2]: 5.52%; inhibition [3]: 6.59%

**Q.** Which inhibition [1] does the source give for `O=C(NC1CCN(CCC[C@]2(c3ccc(Cl)c(Cl)c3)CCCN(C(=O)c3ccccc3)C2)CC1)c1ccc(F)cc1` here?
**A.** 3.29%

**Q.** What about the inhibition [2] of the same compound?
**A.** 2.13%

**Q.** What about the inhibition [3] of the same compound?
**A.** 2.74%

**Q.** With `CCCc1cc(Cc2cnc(N)nc2N)cc(CC)c1OC` as the compound, how does the inhibition [1] read?
**A.** 6.06%

**Q.** What about the inhibition [2] of the same compound?
**A.** 4.59%

**Q.** And the inhibition [3]?
**A.** 2.29%

**Q.** How did the inhibition [1] turn out when `O=C(Nc1ccc(F)cc1)NC1CCN(c2ccnc3ccccc23)C1` (stereo unspecified) was run?
**A.** 3.76%

**Q.** What about the inhibition [2] of the same compound?
**A.** 3.71%

**Q.** What about the inhibition [3] of the same compound?
**A.** 3.79%

**Q.** Which results are given for `O=C(/C=C/c1ccc(Cl)c(Cl)c1)NC1CCN(Cc2cccc(O)c2)CC1`?
**A.** inhibition [1]: 2.92%; inhibition [2]: 4.2%; inhibition [3]: -2.96%

**Q.** `O=C(NCc1cccc(F)c1)Nc1ccc(-c2cccc(-c3nc4cc(F)ccc4[nH]3)c2)cc1` was tested. Which inhibition [1] did it give?
**A.** 1.98%

**Q.** What about the inhibition [2] of the same compound?
**A.** 1.08%

**Q.** What about the inhibition [3] of the same compound?
**A.** 6.08%

**Q.** For `Oc1cccc(-c2cnc3ccc(NCc4ccc(F)cc4)nn23)c1`, which inhibition [1] is on record?
**A.** -3.17%

**Q.** And the inhibition [2]?
**A.** 0.63%

**Q.** What about the inhibition [3] of the same compound?
**A.** -1.63%

**Q.** What does the source list for `CC(=O)N[C@H](C(=O)Nc1cccc(-c2ccc(-c3nc4cccc(C)c4[nH]3)s2)c1)C(C)C`?
**A.** inhibition [1]: 3.65%; inhibition [2]: 2.85%; inhibition [3]: 2.08%

**Q.** `OC1(c2ccccc2)CCN(Cc2cccc(-c3c[nH]c4nc(NC5CCCC5)ncc34)c2)C1` (stereo unspecified) was tested. Which inhibition [1] did it give?
**A.** 3.82%

**Q.** And the inhibition [2]?
**A.** 3.3%

**Q.** And the inhibition [3]?
**A.** 4.81%
